Experimental data as given in PubChem BioAssay (NCI).
This is part of a sample that, as a whole, favours compounds with a hit. Of some 83,000 tested, about 20% had one in any assay.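 Cells were grown in 96-well plates and exposed to the test compound at a single concentration for 48 hours; results are reported as percent growth, with values below 10 considered active.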 The source made the active and inactive calls.

System: DU-145 prostate
Experiment: NCI-60 one-dose screen, 48 h (100 = growth as untreated, 0 = no growth, -100 = all killed)
Conditions: 10 µM unless noted

Structure (SMILES)	growth
CCOC(C)(c1ccc(Cl)cc1)C1CCNCC1 (stereo unspecified)	102% (inactive)
O=S(=O)(NCC[C@@H]1C[C@H]1c1ccc2ccccc2c1)c1ccc(C(F)(F)F)cc1	96.6% (inactive)
CC(CN1CCN(C)CC1)CN1c2ccccc2Sc2ccc(C(F)(F)F)cc21 (stereo unspecified)	61.7% (inactive)
NC(=S)N/N=C(/c1cccs1)C1CC1	105% (inactive)
COc1cc(C2Nc3ccccc3S2)cc(CN2CCOCC2)c1O (stereo unspecified)	101% (inactive)
O=[N+]([O-])c1cccc([I+]c2ccccc2)c1	58.5% (inactive)
C=CCn1c(SCC(=O)Nc2ccc(/C(C)=N\O)cc2)nnc1-c1cc(-c2ccccc2)nc2ccccc12	75% (inactive)
C=CC[C@]1(O)CC[C@H]2[C@@H]3CCc4cc(O)ccc4[C@H]3CC[C@@]21C	102% (inactive)
CC(=O)c1c(O)c(C)c(O)c2c1OC1=CC(=O)/C(=C(/C)N)C(=O)C12C (stereo unspecified)	100% (inactive)
COc1c(B(O)O)cccc1-c1nc2c(F)cc3n[nH]c(C)c3c2c2c1CCCC2	15% (inactive)
CCCCNCC(O)c1cc(-c2ccc(C(F)(F)F)cc2)nc(-c2ccc(C(F)(F)F)cc2)c1 (stereo unspecified)	6.08% (active)
Oc1[nH]c2ccc(Cl)cc2c1/C=c1/ccc2c(c1)N=C(c1ccc(F)cc1)N=2	86.3% (inactive)
COc1ccc(C(=O)c2c(N)nc3n2CCCC3)cc1OC	107% (inactive)
CCOC(=O)Nc1ccc2nc(-c3cscn3)[nH]c2c1	72.9% (inactive)
CCOC(=O)C(Nc1ccccc1)C(=O)OCC	122% (inactive)
CN1CCN(Cc2ccc(NC(=O)c3cncc(C#Cc4ncc5ccccn45)c3)cc2C(F)(F)F)CC1	-4.29% (active)
COS(=O)(=O)CCN(CCOS(C)(=O)=O)S(C)(=O)=O	105% (inactive)
O=C(c1ccccc1)N(CCCCl)C(=O)N(CCCCl)C(=O)c1ccccc1	102% (inactive)
OC(c1cc2cc(Cl)ccc2c2cc(C(F)(F)F)ccc12)C1CCCCN1 (stereo unspecified)	-95.8% (active)
CC(C)CC(NC(=O)C(CCCN=C(N)N)NC(=O)OCc1ccccc1)C(=O)NC(CNC(=O)/C=C/c1ccccc1)C(C)C (stereo unspecified)	107% (inactive)
CCn1c(CN2CCN(Cc3ccccc3)CC2)nc2cc(NC(=O)c3cccs3)ccc21	-57.7% (active)
COc1cc(C)cc2oc3oc(=O)c(-c4csc(-c5cc6ccccc6oc5=O)n4)cc3c(=O)c12	113% (inactive)
OC(c1cc2c(Cl)cc(Cl)cc2c2cc(C(F)(F)F)ccc12)C1CCCCN1 (stereo unspecified)	-94.5% (active)
N#CC1=C(N)Oc2nc[nH]c(=O)c2C1c1cccs1 (stereo unspecified)	107% (inactive)
Cc1cc(C)cc(Nc2cc(C)nc3nc(C(F)(F)F)nn23)c1	38.1% (inactive)
Cc1ccc(N2C3c4ccccc4N(S(=O)(=O)c4ccc(C)cc4)C2c2ccccc2N3S(=O)(=O)c2ccc(C)cc2)cc1	104% (inactive)
CCOC(=O)c1ccc(NC(=O)NC2=NCCS2)cc1	0.751% (active)

System: K-562 leukemia
Experiment: as above
Conditions: 10 µM unless noted

Structure (SMILES)	growth
[O-]/[N+](=C\c1ccccc1)CC1(O)CCCCC1	95.7% (inactive)
CC(=O)O[C@H]1[C@H](CC#CC#CC[C@@H]2C[C@]3(C)[C@H]4CC=C5[C@H]6[C@@H](C)[C@H](C)CC[C@]6(C(=O)NCCCCCCCCN)CC[C@@]5(C)[C@]4(C)CC[C@H]3C(C)(C)[C@H]2OC(C)=O)C[C@]2(C)[C@H]3CC=C4[C@H]5[C@@H](C)[C@H](C)CC[C@]5(C(=O)NCCCCCCCCN)CC[C@@]4(C)[C@]3(C)CC[C@H]2C1(C)C	108% (inactive)
N#Cc1c(N)c(C(=O)c2ccc3c(c2)OCCO3)n2c1CCCC2	0.198% (active)
Cc1c(O)c(=O)n(-c2ccccc2)n1C	106% (inactive)
COc1ccc2[nH]c(O)c(/C=c3/ccc4c(c3)N=C(c3ccc(C(F)(F)F)cc3)N=4)c2c1	29.7% (inactive)
COc1ccc(/C=C/C(=O)c2ccc(NC(=O)CSc3nnc(-c4ccc(OC)cc4)n3-c3ccccc3)cc2)cc1	78.1% (inactive)
N=C(N)c1ccc(-c2ccc(-c3cc(Cl)cc(Cl)c3)o2)nc1	-65.6% (active)
CN(C)c1ccc(N2Cc3ccccc3OC3=C2C(=O)c2c(O)ccc(O)c2C3=O)cn1	-20.8% (active)
COc1ccccc1/C=N\NC(=S)Nc1ccc(F)cc1	32.3% (inactive)
FC(F)(F)C1=NNC(c2ccc3ccccc3c2)=NN1	95.2% (inactive)
CCCC(CCC)NCC(O)c1cc(-c2ccc(C(F)(F)F)cc2)nc(C(F)(F)F)c1 (stereo unspecified)	-51.1% (active)
CCOC(=O)c1c(NC(=O)c2ccccc2)sc2c(O)c(CN(CC)CC)ccc12	7.52% (active)
CCOC(C)(c1ccc(Cl)cc1)C1CCNCC1 (stereo unspecified)	65.3% (inactive)
O=S(=O)(NCC[C@@H]1C[C@H]1c1ccc2ccccc2c1)c1ccc(C(F)(F)F)cc1	89.2% (inactive)
CC(CN1CCN(C)CC1)CN1c2ccccc2Sc2ccc(C(F)(F)F)cc21 (stereo unspecified)	-31.2% (active)
NC(=S)N/N=C(/c1cccs1)C1CC1	69.3% (inactive)
COc1cc(C2Nc3ccccc3S2)cc(CN2CCOCC2)c1O (stereo unspecified)	46.9% (inactive)
O=[N+]([O-])c1cccc([I+]c2ccccc2)c1	27.3% (inactive)
C=CCn1c(SCC(=O)Nc2ccc(/C(C)=N\O)cc2)nnc1-c1cc(-c2ccccc2)nc2ccccc12	27.6% (inactive)
C=CC[C@]1(O)CC[C@H]2[C@@H]3CCc4cc(O)ccc4[C@H]3CC[C@@]21C	56% (inactive)

Structure (SMILES)	growth
CC(=O)c1c(O)c(C)c(O)c2c1OC1=CC(=O)/C(=C(/C)N)C(=O)C12C (stereo unspecified)	83% (inactive)
COc1c(B(O)O)cccc1-c1nc2c(F)cc3n[nH]c(C)c3c2c2c1CCCC2	17.8% (inactive)
CCCCNCC(O)c1cc(-c2ccc(C(F)(F)F)cc2)nc(-c2ccc(C(F)(F)F)cc2)c1 (stereo unspecified)	-59.5% (active)
Oc1[nH]c2ccc(Cl)cc2c1/C=c1/ccc2c(c1)N=C(c1ccc(F)cc1)N=2	16.4% (inactive)
COc1ccc(C(=O)c2c(N)nc3n2CCCC3)cc1OC	90.6% (inactive)
CCOC(=O)Nc1ccc2nc(-c3cscn3)[nH]c2c1	19.1% (inactive)
CCOC(=O)C(Nc1ccccc1)C(=O)OCC	92.4% (inactive)
CN1CCN(Cc2ccc(NC(=O)c3cncc(C#Cc4ncc5ccccn45)c3)cc2C(F)(F)F)CC1	3.35% (active)
COS(=O)(=O)CCN(CCOS(C)(=O)=O)S(C)(=O)=O	76% (inactive)
O=C(c1ccccc1)N(CCCCl)C(=O)N(CCCCl)C(=O)c1ccccc1	91.1% (inactive)
OC(c1cc2cc(Cl)ccc2c2cc(C(F)(F)F)ccc12)C1CCCCN1 (stereo unspecified)	-76.8% (active)
CC(C)CC(NC(=O)C(CCCN=C(N)N)NC(=O)OCc1ccccc1)C(=O)NC(CNC(=O)/C=C/c1ccccc1)C(C)C (stereo unspecified)	92.3% (inactive)
CCn1c(CN2CCN(Cc3ccccc3)CC2)nc2cc(NC(=O)c3cccs3)ccc21	-27.5% (active)
COc1cc(C)cc2oc3oc(=O)c(-c4csc(-c5cc6ccccc6oc5=O)n4)cc3c(=O)c12	112% (inactive)
OC(c1cc2c(Cl)cc(Cl)cc2c2cc(C(F)(F)F)ccc12)C1CCCCN1 (stereo unspecified)	-75.5% (active)
N#CC1=C(N)Oc2nc[nH]c(=O)c2C1c1cccs1 (stereo unspecified)	104% (inactive)
Cc1cc(C)cc(Nc2cc(C)nc3nc(C(F)(F)F)nn23)c1	20.2% (inactive)
Cc1ccc(N2C3c4ccccc4N(S(=O)(=O)c4ccc(C)cc4)C2c2ccccc2N3S(=O)(=O)c2ccc(C)cc2)cc1	90.4% (inactive)
CCOC(=O)c1ccc(NC(=O)NC2=NCCS2)cc1	58.6% (inactive)
